FLuc modulator: counter-screen for miR-21 project: firefly luciferase inhibitors or activators; P08659; purified FLuc, Km substrates, luminescence inhibition; Potency, µM (doses to about 57.5 µM), inactives show at the top dose activity change, negative = inhibition, actives largely listed as inhibitors; 360,000 compounds, 6.9% hits; AID 588342;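 further: plate controls were vehicle for no effect and reference inhibitor for full effect; nearly all actives have a fitted effect of over 55% in size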
Target sequence (P08659 whole entry, looked up): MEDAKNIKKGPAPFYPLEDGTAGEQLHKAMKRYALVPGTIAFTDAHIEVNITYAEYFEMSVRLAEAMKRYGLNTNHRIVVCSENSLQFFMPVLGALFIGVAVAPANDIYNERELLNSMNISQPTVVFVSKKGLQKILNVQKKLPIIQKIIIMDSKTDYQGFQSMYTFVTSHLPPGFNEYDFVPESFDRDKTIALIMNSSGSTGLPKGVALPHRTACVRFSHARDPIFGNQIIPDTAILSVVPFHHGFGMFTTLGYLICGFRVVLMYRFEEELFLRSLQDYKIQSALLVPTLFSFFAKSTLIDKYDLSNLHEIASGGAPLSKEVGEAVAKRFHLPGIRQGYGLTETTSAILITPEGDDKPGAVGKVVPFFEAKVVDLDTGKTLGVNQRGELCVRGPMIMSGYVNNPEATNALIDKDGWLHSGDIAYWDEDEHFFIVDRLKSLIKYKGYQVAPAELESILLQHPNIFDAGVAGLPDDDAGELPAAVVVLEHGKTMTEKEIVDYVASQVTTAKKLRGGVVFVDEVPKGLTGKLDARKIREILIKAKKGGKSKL
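Purified P. pyralis luciferase, 10 nM final, with Km-level 10 uM D-luciferin and 10 uM ATP in 50 mM Tris acetate pH 7.5, 10 mM Mg acetate, 0.01% Tween-20, 0.05% BSA; 6-point qHTS titration about 60 µM downward; luminescence read.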
SMN2 splice enh: SMN2 splice variant enhancement; HEK293 SMN2-luciferase splicing reporter, luminescence, 30-36 h; Potency, µM (titrated, usually from 46.1 µM), inactives show at the highest dose activity change, positive = activation, usual class: activators; 210,000 compounds, 2.8% hits; AID 1458; further: % of control where 0% means no effect; nearly all actives have a fitted effect of over 55% in size
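HEK293 cells carry an SMN2 minigene-luciferase reporter in which exon 7 inclusion puts luciferase in frame. Cells were seeded at 2000 cells/well, attached for 10-12 hours, then exposed to compounds for 30-36 hours at 37C before ONE-Glo luminescence.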
Luc counter: Kinase-Glo luciferase inhibition (counter-screen). 200,000 compounds, 0.28% hits. Kinase-Glo luciferase, ATP luminescence, 8 min. Potency, µM (highest dose often 38.3 µM), for inactives: top-dose activity change, negative = inhibition, most hits filed as inhibitors. AID 1379; further: on the % scale 0 is the no-effect control and ±100 the full control effect; nearly all actives have a fitted effect of over 60% in size
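Inhibition of Kinase-Glo luciferase light generation was assessed at 10 uM ATP in pH 7.2 imidazole buffer, with luminescence measured after eight minutes at ambient temperature.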
NPC1 prom act: activators of NPC1 promoter; Huh7 NPC1 promoter luciferase reporter, 24 h; Potency, µM (series often up to 9.22 µM), without a hit: top-dose activation, hits mostly activators; 320,000 compounds, 2.4% hits; further: % of control where 0% means no effect; nearly all actives have a fitted effect of over 60% in size
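Luciferase expression driven by the NPC1 promoter was measured in stably transfected Huh7 cells after a 24 h compound incubation, using a luciferase reagent and a luminescence read.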
ELG1 genotox: genotoxicity induction in ELG1-luciferase HEK293T cells | 330,000 compounds, 1.3% hits | HEK293T ELG1-luciferase reporter, luminescence, 16 h | Potency, µM (series often up to 46 µM), inactives show at the top dose activity change, positive = activation, actives largely listed as activators; further: % of control where 0% means no effect; nearly all actives have a fitted effect of over 60% in size
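Step 1: seed 2,000 HEK293T ELG1-luciferase cells per well. Step 2: add compound or DMSO, incubate 16 hr at 37 °C. Step 3: ONE-Glo, 30 min at room temperature, read luminescence.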
Rab9 promoter act: activates the Rab9 promoter; Huh7 Rab9 promoter-luciferase reporter, luminescence, 24 h; Potency, µM (top dose mostly 9.22 µM), inactives show at the top dose activation, negative = inhibition, usual class: activators; 320,000 compounds, 2.8% hits; further: % of control where 0% means no effect; nearly all actives have a fitted effect of over 60% in size
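Luciferase signal after 10 min detection reagent at ambient indicates Rab9 promoter upregulation; stably transfected Huh7 cells were treated 24 h with compound in DMSO at 37 °C, 5% CO2.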
Numbers without * were called inactive; ? = inconclusive; . = no result shown; ! = repeats disagree; [ ] = dose if it differs, or a comment. A selection: hits, their analogues and other compounds. The true share with any hit is near 7.3%. The call rests on the fitted dose curve; in most records, active means well fitted curve in the direction sought with a large enough effect; inconclusive means small, poorly fitted or top-dose-only effect, or another doubt; inactive means no such curve, though single readings can be large; an effect the other way counts as inactive or inconclusive. Potency means the concentration at half of the fitted maximal effect.

SMILES	FLuc modulator	SMN2 splice enh	Luc counter	NPC1 prom act	ELG1 genotox	Rab9 promoter act
CN1CCc2c(sc(NC(=O)c3ccc4ccccc4c3)c2C(N)=O)C1	2.7µM*	.	.	?	10µM*	?
O=C(CSc1ccc(Cl)cc1)Nc1ccc(NC(=O)c2ccco2)cc1	12%	?	9%	17%	3%	20%
CC(C)CC(=O)Nc1ccc2oc(-c3ccncc3)nc2c1	15µM*	4%	0%	?	14%	?
CCS(=O)(=O)N1CCCc2cc(C(=O)Nc3cc([N+](=O)[O-])ccc3C)ccc21	-14%	.	.	.	.	.
CCOc1ccccc1NC(=O)n1ncc2c(C)cccc21	7.6µM*	.	.	4µM*	4%	2.5µM*
COc1ccc(NC(=O)CNc2cc(C)ccc2C)cc1S(=O)(=O)N1CCOCC1	-2%	.	.	-4%	1%	0%
Cn1c(SCc2nc3ccccc3c(=O)[nH]2)nc2ccccc21	-28%	14%	-1%	9%	2%	9%
CCCCN(C(=O)CNC(=O)c1cccs1)C(C(=O)NC1CCCC1)c1ccncc1 (stereo unspecified)	7.6µM*	.	-5%	0%	5%	-4%
COc1ccccc1OCC(=O)N/N=C1\CCCCc2ccccc21	-17%	.	.	1%	-7%	-2%
COc1cc(OC)cc(C(=O)N2CCN(C(=O)COc3ccc4ccccc4c3)CC2)c1	5.4µM*	-12%	1%	9%	1%	3%
O=C(OCc1nnc(-c2ccccc2)o1)c1cc(S(=O)(=O)N2CCOCC2)c(Cl)cc1Cl	-2%	?	-3%	-4%	18µM*	7%
O=C(O)c1ccc(-c2nnc(-c3cccc(Br)c3)o2)cc1	11µM*	.	.	1.4µM*	?	1.6µM*
O=C(NC(=S)Nc1ccccn1)c1ccco1	21µM*	10µM*	-17%	2.2µM*	?	2µM*
CCOc1cc2sc(N3CCC(C(=O)Nc4ccccc4C(=O)OC)CC3)nc2cc1Br	-2%	8%	.	.	.	.
O=C(Nc1cccc2cccnc12)c1ccc(Cl)cc1	30µM*	.	.	7%	13%	10%
CCn1c(C)nnc1SCC(=O)Nc1ccc2c(c1)OCCO2	?	.	.	1%	20%	22%
Cc1ccc(OCC(=O)Nc2ccc3c(c2)OC(F)(F)O3)c([N+](=O)[O-])n1	7%	-11%	0%	-5%	1%	-1%
O=C(CN1CCOCC1)N/N=C/c1cc2ccccc2nc1Cl	3%	14%	3%	-1%	2%	-1%
COc1ccc(/C(C)=N/NC(=O)c2cc(-c3cccnc3)nc3ccccc23)cc1	0%	15%	0%	-2%	19%	-2%
Cc1sc(NC(=O)c2cccc(N3C(=O)CCC3=O)c2)nc1-c1ccccc1	4.8µM*	.	.	12%	4%	0%
O=C(Nc1ccc2c(c1)OCO2)c1cc(C2CC2)on1	4.3µM*	11µM*	-4%	1.6µM*	2.1µM*	1.4µM*
Cc1cc(N2CCOCC2)ccc1/C=C\[N+](=O)[O-]	24µM*	?	-3%	-7%	-21%	12%
COc1cccc(NC(=O)Nc2ccccc2SC)c1	17µM*	22%	-22%	17%	15%	15%
COc1ccc(NC(=O)c2cc3ccccc3o2)cc1	3.8µM*	?	-10%	1.6µM*	6.5µM*	0.56µM*
Cc1c(F)cccc1NC(=O)C1CCCN1S(=O)(=O)c1ccc(F)cc1 (stereo unspecified)	-7%	-15%	.	.	.	.
SMILES	FLuc modulator	SMN2 splice enh	Luc counter	NPC1 prom act	ELG1 genotox	Rab9 promoter act
Cc1ccc(-c2cc3nc(-c4ccccc4)cc(C(F)(F)F)n3n2)cc1	-11%	10%	.	.	.	.
CCOC(=O)c1c(C)cc(O)c(C=O)c1O	.	-10%	-7%	.	.	.
Cc1ccc(C)c(N2CCN(CCCNC(=O)C3COc4ccccc4C3)CC2)c1 (stereo unspecified)	-5%	.	.	.	.	.
COC(=O)N/N=C/c1ccc(OC(=O)/C=C/c2ccco2)cc1	-11%	.	.	-1%	-2%	11%
O=C(O)CCc1nc(-c2ccc(Cl)cc2)no1	-7%	7%	0%	-2%	1%	1%
O=C(O)c1cc(S(=O)(=O)Nc2cccc(F)c2)ccc1Cl	.	.	4%	.	.	.
O=C(O)[C@@H](c1ccccc1)[C@@H](C(=O)O)c1ccccc1	.	-8%[9.22 µM]	-2%[7.66 µM]	.	.	.
CC1CCc2c(sc(/N=C/c3ccco3)c2C(N)=O)C1 (stereo unspecified)	5.4µM*	.	.	?	?	28%
S=c1nc(C2COc3ccccc3O2)[nH][nH]1 (stereo unspecified)	-16%	0%	-2%	0%	0%	-2%
Cc1nn(-c2ccccc2)c2c1C(c1cccs1)C(C#N)=C(N)O2 (stereo unspecified)	15µM*	-3%	-2%	2%	-2%	-1%
COc1ccc(C2CC(c3ccc(Cl)cc3)=NN2C(C)=O)cc1 (stereo unspecified)	24µM*	.	.	?	15%	?
O=C(Nc1ccc2oc(-c3cc(Br)ccc3Cl)nc2c1)c1ccc2ccccc2c1	-8%	-6%	.	.	.	.
Cc1cc(Nc2cc(Cl)ccc2C)n2nc(Cc3ccccc3)nc2n1	0%	10%	.	.	.	.
Cc1ccc(-n2nc3ccc(NC(=O)c4oc5ccc(C)cc5c4C)cc3n2)cc1	-14%	14%	.	.	.	.
COC(=O)c1c(-c2ccccc2)csc1NC(=O)c1ccco1	5.4µM*	-1%	-4%	2.8µM*	2.3µM*	?
CCc1nn2c(-c3ccco3)ccnc2c1-c1ccccc1	?	12%	.	.	.	.
Cc1nc(-c2ccc([N+](=O)[O-])cc2)nc2[nH]ccc(=O)c12	5.4µM*	.	.	1.1µM*	?	1.1µM*
CCCCC/C=C\C/C=C\C/C=C\CCCCCCC(=O)NCC(=O)O	.	8%	2%	.	.	.
COc1ccc(-c2nc3ccccc3c(=O)[nH]2)cc1	3.4µM*	.	.	1.4µM*	9.2µM*	0.71µM*
COc1ccc(OC)c2sc(N3CCCCC3)nc12	19µM*	?	-3%	29%	18µM*	21%
Cc1ccc(-c2nnc(SCC(=O)NC3CCCC3)nc2-c2ccc(C)cc2)cc1	-9%	.	.	.	.	.
Cc1ccccc1CSc1nc2cccnc2n1Cc1ccc(C(=O)NC2CC2)cc1	6µM*	.	.	.	.	.
Nc1ccccc1C(=O)Nc1cccc2ccccc12	19µM*	.	.	3.2µM*	?	2.8µM*
Cc1ccc(S(=O)(=O)N2CCOCC2)cc1C(=O)OCc1nnc(-c2ccccc2)o1	-19%	.	.	1%	-2%	4%

Source: PubChem (National Center for Advancing Translational Sciences (NCATS))
